The record followed here is PubChem BioAssay (NCI).

The structures appear in SMILES notation. The panel holds about 79,000 compounds, 15% with a hit somewhere; the sample as a whole holds those more often. Unmarked numbers belong to inactive results. Calls of active or inactive are those of the source. Cut-off read from the data, not from the text of the source: active = growth inhibition above about 70%; inactive = the rest.

Experiment [1] is described as follows: NCI Yeast Anticancer Drug Screen. Data for the rad50 strain (AID 155).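 Note: 0% = growth of vehicle-only cultures of the same strain.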 Particulars: S. cerevisiae rad50 strain growth inhibition, active compounds read high. The essentials: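 Vehicle-treated cultures provide the reference for the growth inhibition reported for compound-exposed, repair-deficient yeast.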
A short description of experiment [2]: NCI Yeast Anticancer Drug Screen. Data for the mec2-1 strain (AID 157). Particulars: S. cerevisiae mec2-1 strain, active compounds read high. An outline of the steps: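 Cells of the genetically defined mec2-1 yeast strain are incubated with test compound. Inhibition of growth is calculated against vehicle-treated controls.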
The nature of experiment [3]: NCI Yeast Anticancer Drug Screen. Data for the sgs1 mgt1 strain (AID 161).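 Note: 0% = growth of cultures given vehicle only.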 Particulars: S. cerevisiae sgs1 mgt1 strain, active compounds read high. An outline of the steps: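 Read-out: growth inhibition vs vehicle controls. Cells: mutant yeast strain deficient in DNA damage repair.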
Experiment [4] can be described thus: NCI Yeast Anticancer Drug Screen. Data for the cln2 rad14 strain (AID 165).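 Note: 0% = growth equal to vehicle treated cultures.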 Particulars: S. cerevisiae cln2 rad14 strain, active compounds read high. An outline of the steps:
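The screen exposed genetically defined yeast (cln2 rad14) to test compounds and scored growth inhibition relative to vehicle-treated controls.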

Experiment [5] is described as follows: NCI Yeast Anticancer Drug Screen. Data for the bub3 strain (AID 167). Particulars: S. cerevisiae bub3 mutant strain, active compounds read high. An outline of the steps: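 Mutant yeast screening strain plus compound; vehicle-treated cultures serve as the 0% inhibition reference.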
A short description of experiment [6]: NCI Yeast Anticancer Drug Screen. Data for the mlh1 rad18 strain (AID 175). Particulars: S. cerevisiae mlh1 rad18 strain growth inhibition, active compounds read high. An outline of the steps: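 Compound-treated yeast growth, normalised to vehicle controls. Strain bears defined DNA repair mutations.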
Setting [7] is: at 5.0 µM (retest, dose inferred, filed as 0.5).
Setting [8] is: at 50.0 µM (retest, dose inferred, filed as 5.0).

In the case of `O=C1c2cc(Br)ccc2NC1(c1c[nH]c2ccccc12)c1c[nH]c2ccccc12`, the growth inhibition was 98% (active) in experiment [1] (setting [7]); 95% (active) in experiment [1] (setting [8]); 91.8% (active) in experiment [1] (at 50.0 µM); 58% in experiment [2] (setting [7]); 90% (active) in experiment [2] (setting [8]); 94.8% (active) in experiment [2] (at 50.0 µM). Moreover, the growth inhibition was 99% (active) in experiment [3] (setting [7]); 96% (active) in experiment [3] (setting [8]); 94.6% (active) in experiment [3] (at 50.0 µM); 98% (active) in experiment [4] (setting [7]); 94% (active) in experiment [4] (setting [8]); 93.2% (active) in experiment [4] (at 50.0 µM). In addition, the growth inhibition is 95% (active) in experiment [5] (setting [7]); 95% (active) in experiment [5] (setting [8]); 93.8% (active) in experiment [5] (at 50.0 µM); 99% (active) in experiment [6] (setting [7]); 95% (active) in experiment [6] (setting [8]); 92.8% (active) in experiment [6] (at 50.0 µM).

Take `CN(C)C1=NC(N(C)C)=C2C=CC=C12`: the growth inhibition in experiment [1] (setting [7]) was -3%; in experiment [1] (setting [8]), 49%; in experiment [1] (at 50.0 µM), 66.2%; in experiment [2] (setting [7]), -2%; in experiment [2] (setting [8]), 51%; in experiment [2] (at 50.0 µM), 43.8%. The growth inhibition is -4% in experiment [3] (setting [7]); 34% in experiment [3] (setting [8]); 33.4% in experiment [3] (at 50.0 µM); -3% in experiment [4] (setting [7]); 40% in experiment [4] (setting [8]); 72.5% (active) in experiment [4] (at 50.0 µM). Moreover, the growth inhibition in experiment [5] (setting [7]) was 2%; in experiment [5] (setting [8]) it was 73% (active); in experiment [5] (at 50.0 µM) it was 82.2% (active); in experiment [6] (setting [7]) it was -6%; in experiment [6] (setting [8]), 71% (active); in experiment [6] (at 50.0 µM), 86.8% (active).

As for `CCc1ccccc1SC(C)=O`, the growth inhibition is 6% in experiment [1] (setting [7]); 55% in experiment [1] (setting [8]); 29.9% in experiment [1] (at 50.0 µM); 13% in experiment [2] (setting [7]); 70% (active) in experiment [2] (setting [8]); 62% in experiment [2] (at 50.0 µM). Moreover, the growth inhibition in experiment [3] (setting [7]) is 3%; in experiment [3] (setting [8]), 42%; in experiment [3] (at 50.0 µM), 44.5%; in experiment [4] (setting [7]) it was 11%; in experiment [4] (setting [8]) it was 69%; in experiment [4] (at 50.0 µM), 59.9%. Further, the growth inhibition in experiment [5] (setting [7]) is 7%; in experiment [5] (setting [8]) it was 77% (active); in experiment [5] (at 50.0 µM) it was 80.9% (active); in experiment [6] (setting [7]) it was 1%; in experiment [6] (setting [8]) it was 60%; in experiment [6] (at 50.0 µM), 65.3%.

For the molecule `Cc1ccc(Cl)cc1NN`, the growth inhibition in experiment [1] (setting [7]) was -1%; in experiment [1] (setting [8]), 95% (active); in experiment [1] (at 50.0 µM) it was 96.5% (active); in experiment [2] (setting [7]), 5%; in experiment [2] (setting [8]) it was 97% (active); in experiment [2] (at 50.0 µM), 99.2% (active). Moreover, the growth inhibition is 2% in experiment [3] (setting [7]); 89% (active) in experiment [3] (setting [8]); 48.6% in experiment [3] (at 50.0 µM); -1% in experiment [4] (setting [7]); 94% (active) in experiment [4] (setting [8]); 97.6% (active) in experiment [4] (at 50.0 µM). Also, the growth inhibition is -2% in experiment [5] (setting [7]); 97% (active) in experiment [5] (setting [8]); 96.9% (active) in experiment [5] (at 50.0 µM); 5% in experiment [6] (setting [7]); 96% (active) in experiment [6] (setting [8]); 47.6% in experiment [6] (at 50.0 µM).

In the case of `[N-]=[N+]=CC(=O)CCC(NC(=O)OCc1ccccc1)C(=O)OCc1ccccc1` (stereo not given), the growth inhibition in experiment [1] (setting [7]) is 96% (active); in experiment [1] (setting [8]), 99% (active); in experiment [1] (at 50.0 µM), 91.2% (active); in experiment [2] (setting [7]) it was 97% (active); in experiment [2] (setting [8]) it was 100% (active); in experiment [2] (at 50.0 µM), 93.1% (active). The growth inhibition is 96% (active) in experiment [3] (setting [7]); 99% (active) in experiment [3] (setting [8]); 90.5% (active) in experiment [3] (at 50.0 µM); 96% (active) in experiment [4] (setting [7]); 99% (active) in experiment [4] (setting [8]); 90.9% (active) in experiment [4] (at 50.0 µM). Further, the growth inhibition in experiment [5] (setting [7]) is 97% (active); in experiment [5] (setting [8]) it was 100% (active); in experiment [5] (at 50.0 µM), 89% (active); in experiment [6] (setting [7]) it was 97% (active); in experiment [6] (setting [8]), 98% (active); in experiment [6] (at 50.0 µM), 90.8% (active).

Turning to `COC(=O)C(O)(/C(=N\O)c1ccccc1)c1ccccc1` (stereo not given), the growth inhibition in experiment [1] (setting [7]) was 0%; in experiment [1] (setting [8]), 0%; in experiment [1] (at 50.0 µM), 4.8%; in experiment [2] (setting [7]), 0%; in experiment [2] (setting [8]), -1%; in experiment [2] (at 50.0 µM), 16.7%. The growth inhibition in experiment [3] (setting [7]) was 5%; in experiment [3] (setting [8]), 0%; in experiment [3] (at 50.0 µM), 25.6%; in experiment [4] (setting [7]), -1%; in experiment [4] (setting [8]) it was -5%; in experiment [4] (at 50.0 µM), 71.1% (active). The growth inhibition is 0% in experiment [5] (setting [7]); -8% in experiment [5] (setting [8]); 29.1% in experiment [5] (at 50.0 µM); 0% in experiment [6] (setting [7]); -2% in experiment [6] (setting [8]); 8.35% in experiment [6] (at 50.0 µM).

With `CCOC(=O)/C(C#N)=C\c1ccc(N(CCC(=O)O)CCC(=O)O)c(I)c1`, the growth inhibition is 1% in experiment [1] (setting [7]); 77% (active) in experiment [1] (setting [8]); -6.7% in experiment [1] (at 50.0 µM); -4% in experiment [2] (setting [7]); 77% (active) in experiment [2] (setting [8]); 33.5% in experiment [2] (at 50.0 µM). Besides, the growth inhibition was 3% in experiment [3] (setting [7]); 37% in experiment [3] (setting [8]); -5.3% in experiment [3] (at 50.0 µM); -7% in experiment [4] (setting [7]); 77% (active) in experiment [4] (setting [8]); 53.8% in experiment [4] (at 50.0 µM). Further, the growth inhibition in experiment [5] (setting [7]) was 35%; in experiment [5] (setting [8]), 93% (active); in experiment [5] (at 50.0 µM) it was -13.1%; in experiment [6] (setting [7]) it was 10%; in experiment [6] (setting [8]), 77% (active); in experiment [6] (at 50.0 µM) it was -6.35%.

For `C1CCC2CC3(CCNCC3)CCC2C1` (stereo not given), the growth inhibition is 14% in experiment [1] (setting [7]); 55% in experiment [1] (setting [8]); 75.2% (active) in experiment [1] (at 50.0 µM); 9% in experiment [2] (setting [7]); 55% in experiment [2] (setting [8]); 55.4% in experiment [2] (at 50.0 µM). Further, the growth inhibition in experiment [3] (setting [7]) is 16%; in experiment [3] (setting [8]), 79% (active); in experiment [3] (at 50.0 µM) it was 88.4% (active); in experiment [4] (setting [7]), 12%; in experiment [4] (setting [8]), 82% (active); in experiment [4] (at 50.0 µM), 83.7% (active). The growth inhibition in experiment [5] (setting [7]) is 11%; in experiment [5] (setting [8]), 66%; in experiment [5] (at 50.0 µM) it was 86.8% (active); in experiment [6] (setting [7]), 9%; in experiment [6] (setting [8]), 73% (active); in experiment [6] (at 50.0 µM), 92% (active).

For the molecule `CS(=O)(=O)N\N=C1/C=C\C(=N/NS(C)(=O)=O)CCc2ccc(cc2)CC1`, the growth inhibition in experiment [1] (setting [7]) is -1%; in experiment [1] (setting [8]), 77% (active); in experiment [1] (at 50.0 µM), 86.3% (active); in experiment [2] (setting [7]) it was 7%; in experiment [2] (setting [8]), 96% (active); in experiment [2] (at 50.0 µM), 88.8% (active). In addition, the growth inhibition in experiment [3] (setting [7]) was -34%; in experiment [3] (setting [8]), 92% (active); in experiment [3] (at 50.0 µM), 93.3% (active); in experiment [4] (setting [7]) it was -1%; in experiment [4] (setting [8]) it was 19%; in experiment [4] (at 50.0 µM) it was 39.6%. Also, the growth inhibition in experiment [5] (setting [7]) is -4%; in experiment [5] (setting [8]), 92% (active); in experiment [5] (at 50.0 µM), 90% (active); in experiment [6] (setting [7]), 5%; in experiment [6] (setting [8]) it was 95% (active); in experiment [6] (at 50.0 µM), 94.5% (active).

`CCCCCCCCCc1cc(=O)[nH]c(=S)[nH]1`: the growth inhibition in experiment [1] (setting [7]) was 17%; in experiment [1] (setting [8]), 74% (active); in experiment [1] (at 50.0 µM) it was 85.1% (active); in experiment [2] (setting [7]) it was 6%; in experiment [2] (setting [8]), 72% (active); in experiment [2] (at 50.0 µM) it was 77.7% (active). In addition, the growth inhibition in experiment [3] (setting [7]) was 25%; in experiment [3] (setting [8]) it was 65%; in experiment [3] (at 50.0 µM), 79.3% (active); in experiment [4] (setting [7]), -13%; in experiment [4] (setting [8]), 58%; in experiment [4] (at 50.0 µM), 50.5%. Further, the growth inhibition is 8% in experiment [5] (setting [7]); 77% (active) in experiment [5] (setting [8]); 85.9% (active) in experiment [5] (at 50.0 µM); 20% in experiment [6] (setting [7]); 84% (active) in experiment [6] (setting [8]); 86.8% (active) in experiment [6] (at 50.0 µM).
